PubChem BioAssay (NCATS)
Values without a mark were called inactive. Records with an inconclusive call do not appear. Where a call stands in place of a potency, no number is given. Calls of active or inactive are those of the source. Unless noted, calls come from the whole dose curve; as a rule, active = well fitted curve in the direction sought with a large enough effect; inconclusive = small, poorly fitted or top-dose-only effect, or another doubt; inactive = no such curve, though single readings can be large; an effect the other way counts as inactive or inconclusive.

Assays:
[1] = biological target: Cytochrome P450 1A2 (Homo sapiens) (UniProt P05177); assay: p450-cyp1a2 (AID 410; calls by dose curve; note: potency is the fitted concentration of half-maximal effect)
Procedure, shortened: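 20nM CYP1A2, 100uM Luciferin-ME (=Km), 100mM KPO4; cpd 10 min RT; +NADPH regen, 60 min RT; stop/detect 20 min; luminescence. Normalized to furafylline 57 uM = full inhibition.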

[2] = biological target: Mitogen-activated protein kinase 10 (Mus musculus) (UniProt Q61831); assay: JNK3 AlphaScreen Assay (AID 530; active = well fitted curve in either direction with a large enough effect, not every such curve was filed as active;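 note: kinase came from lysate of stimulated human HepG2 cells; signal reports phosphorylation of biotinylated GST-cJun 1-79 at Ser73 with 10 µM ATP; series mostly up to about 57 µM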)
Procedure, shortened: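 Biotinylated GST-cJun(1-79) served as substrate for JNK3 in HepG2 lysates stimulated with IL-1beta and TNF-alpha. ATP was 10 uM final, pH 7.6. Ser73 phosphorylation was quantified by AlphaScreen (680 nm excitation).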

[3] = biological target: 3',5'-cyclic-AMP phosphodiesterase 4B (Homo sapiens) (UniProt Q07343); assay: qHTS Assay for Inhibitors of PDE-IV (AID 607; active = well fitted activation curve with a large enough effect in the main read-out, with a control signal flat, not every such curve was filed as active; note: potency is the fitted concentration of half-maximal effect)
Procedure, shortened: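 Live HEK293 cells with a modified cyclic nucleotide-gated (CNG) channel report intracellular cAMP via membrane-potential dye fluorescence (ex 535/em 590 nm). Endogenous PDE-IV was targeted. Compounds were tested at up to 22.9 uM final; RO 20-1724 100 uM served as control.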

[4] = biological target: Cytochrome P450 3A4 (Homo sapiens) (UniProt P08684); assay: qHTS Assay for Inhibitors and Substrates of Cytochrome P450 3A4 (AID 884); note: nearly all actives have a fitted effect of over 50% in size; note: potency is the fitted concentration of half-maximal effect
Procedure, shortened: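 Luminescent readout of luciferin produced by CYP3A4 (20 nM) dealkylation of Luciferin-PPXE, 25 uM (its KM). NADPH-driven reaction ran 60 min at RT after 10 min compound preincubation; data scaled to 57 uM ketoconazole as 100% inhibition.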

[5] = biological target: Cytochrome P450 3A4 (Homo sapiens) (UniProt P08684); assay: qHTS Assay for Activators of Cytochrome P450 3A4 (AID 885); note: nearly all actives have a fitted effect of over 65% in size
Procedure, shortened: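 Using 20nM recombinant human CYP3A4 in potassium phosphate (200mM), substrate Luciferin-PPXE at 25uM, luminescent luciferin detection followed a 60-min RT NADPH reaction; data scaled to 57 uM ketoconazole.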

[6] = biological target: Cytochrome P450 2D6 (Homo sapiens) (UniProt P10635); assay: qHTS Assay for Inhibitors and Substrates of Cytochrome P450 2D6 (AID 891); note: potency is the fitted concentration of half-maximal effect; nearly all actives have a fitted effect of over 60% in size
Procedure, shortened: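 Luminescent read-out of luciferin formed by 5 nM human CYP2D6 demethylating 30 uM Luciferin-ME EGE (Km level) over 60 min at room temperature after NADPH regeneration addition. Data normalized to full inhibition by 1.43 uM quinidine.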

[7] = biological target: Cytochrome P450 2C19 (Homo sapiens) (UniProt P33261); assay: qHTS Assay for Inhibitors and Substrates of Cytochrome P450 2C19 (AID 899); note: potency is the fitted concentration of half-maximal effect; nearly all actives have a fitted effect of over 60% in size
Procedure, shortened: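 Human CYP2C19 (5nM) with Luciferin-H EGE at 10uM (its KM) in 50mM KPO4 was preincubated with compound for 10 min at 37C. NADPH regeneration started a 60 min 37C reaction. Luciferin was read by luminescence, normalized to 57uM ketoconazole.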

Sequence of Cytochrome P450 2C19 (Homo sapiens) (P33261 whole entry, looked up): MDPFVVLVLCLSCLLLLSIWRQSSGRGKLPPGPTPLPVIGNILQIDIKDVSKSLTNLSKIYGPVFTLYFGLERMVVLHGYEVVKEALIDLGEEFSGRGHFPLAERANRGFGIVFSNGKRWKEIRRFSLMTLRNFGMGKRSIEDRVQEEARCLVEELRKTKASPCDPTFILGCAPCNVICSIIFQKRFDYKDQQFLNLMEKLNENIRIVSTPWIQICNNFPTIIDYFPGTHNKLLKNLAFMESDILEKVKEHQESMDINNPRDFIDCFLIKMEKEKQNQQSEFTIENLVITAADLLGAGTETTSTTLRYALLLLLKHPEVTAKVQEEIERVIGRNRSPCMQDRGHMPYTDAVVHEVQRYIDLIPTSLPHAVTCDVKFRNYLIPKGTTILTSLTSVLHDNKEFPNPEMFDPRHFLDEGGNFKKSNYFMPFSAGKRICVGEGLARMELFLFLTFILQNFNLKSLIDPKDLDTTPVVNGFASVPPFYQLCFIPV
Sequence of Cytochrome P450 3A4 (Homo sapiens) (P08684 whole entry, looked up): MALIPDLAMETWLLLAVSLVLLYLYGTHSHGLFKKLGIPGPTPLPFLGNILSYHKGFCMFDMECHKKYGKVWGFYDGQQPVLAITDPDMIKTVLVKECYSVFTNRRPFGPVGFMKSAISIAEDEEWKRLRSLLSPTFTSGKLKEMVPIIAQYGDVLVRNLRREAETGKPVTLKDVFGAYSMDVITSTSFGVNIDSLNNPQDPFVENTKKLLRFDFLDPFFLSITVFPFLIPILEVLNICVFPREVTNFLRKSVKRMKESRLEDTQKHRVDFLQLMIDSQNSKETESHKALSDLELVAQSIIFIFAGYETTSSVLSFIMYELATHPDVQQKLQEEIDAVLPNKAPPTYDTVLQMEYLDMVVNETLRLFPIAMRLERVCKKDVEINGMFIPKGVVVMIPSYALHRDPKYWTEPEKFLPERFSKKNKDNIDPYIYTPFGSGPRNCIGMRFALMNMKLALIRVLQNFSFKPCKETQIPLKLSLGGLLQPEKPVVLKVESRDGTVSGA
Sequence of Cytochrome P450 2D6 (Homo sapiens) (P10635 whole entry, looked up): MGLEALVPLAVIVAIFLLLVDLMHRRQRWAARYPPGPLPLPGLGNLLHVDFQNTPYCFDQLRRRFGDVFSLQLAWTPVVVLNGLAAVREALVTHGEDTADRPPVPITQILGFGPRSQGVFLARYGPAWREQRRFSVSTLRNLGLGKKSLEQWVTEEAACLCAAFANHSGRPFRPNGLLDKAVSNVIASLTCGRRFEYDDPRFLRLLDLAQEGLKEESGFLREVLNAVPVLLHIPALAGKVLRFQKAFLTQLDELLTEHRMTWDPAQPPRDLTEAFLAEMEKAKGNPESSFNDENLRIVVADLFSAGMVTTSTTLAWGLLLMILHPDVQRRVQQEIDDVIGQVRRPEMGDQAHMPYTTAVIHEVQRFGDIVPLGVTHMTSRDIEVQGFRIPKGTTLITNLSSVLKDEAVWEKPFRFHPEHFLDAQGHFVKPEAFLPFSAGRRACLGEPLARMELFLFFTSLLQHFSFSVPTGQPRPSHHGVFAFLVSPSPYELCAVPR
Sequence of 3',5'-cyclic-AMP phosphodiesterase 4B (Homo sapiens) (Q07343 whole entry, looked up): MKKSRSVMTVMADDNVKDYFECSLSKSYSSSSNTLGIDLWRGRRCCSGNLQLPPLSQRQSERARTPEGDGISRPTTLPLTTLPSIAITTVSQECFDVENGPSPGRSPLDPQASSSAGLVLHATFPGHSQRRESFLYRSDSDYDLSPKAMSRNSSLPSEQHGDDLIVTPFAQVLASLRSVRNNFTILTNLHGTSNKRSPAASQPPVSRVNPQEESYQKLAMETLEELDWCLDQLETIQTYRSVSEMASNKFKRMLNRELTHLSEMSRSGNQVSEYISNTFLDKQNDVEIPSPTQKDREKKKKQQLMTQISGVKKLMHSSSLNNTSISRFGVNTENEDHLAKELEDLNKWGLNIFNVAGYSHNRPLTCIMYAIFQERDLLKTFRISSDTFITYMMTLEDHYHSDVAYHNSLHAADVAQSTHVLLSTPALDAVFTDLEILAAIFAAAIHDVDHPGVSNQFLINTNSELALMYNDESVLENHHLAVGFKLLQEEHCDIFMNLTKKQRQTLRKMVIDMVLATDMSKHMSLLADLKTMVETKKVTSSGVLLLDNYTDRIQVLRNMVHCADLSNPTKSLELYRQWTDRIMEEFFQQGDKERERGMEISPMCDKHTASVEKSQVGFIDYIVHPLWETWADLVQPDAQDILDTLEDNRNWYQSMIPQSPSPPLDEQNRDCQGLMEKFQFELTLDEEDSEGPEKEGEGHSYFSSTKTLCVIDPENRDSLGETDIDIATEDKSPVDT
Sequence of Cytochrome P450 1A2 (Homo sapiens) (P05177 whole entry, looked up): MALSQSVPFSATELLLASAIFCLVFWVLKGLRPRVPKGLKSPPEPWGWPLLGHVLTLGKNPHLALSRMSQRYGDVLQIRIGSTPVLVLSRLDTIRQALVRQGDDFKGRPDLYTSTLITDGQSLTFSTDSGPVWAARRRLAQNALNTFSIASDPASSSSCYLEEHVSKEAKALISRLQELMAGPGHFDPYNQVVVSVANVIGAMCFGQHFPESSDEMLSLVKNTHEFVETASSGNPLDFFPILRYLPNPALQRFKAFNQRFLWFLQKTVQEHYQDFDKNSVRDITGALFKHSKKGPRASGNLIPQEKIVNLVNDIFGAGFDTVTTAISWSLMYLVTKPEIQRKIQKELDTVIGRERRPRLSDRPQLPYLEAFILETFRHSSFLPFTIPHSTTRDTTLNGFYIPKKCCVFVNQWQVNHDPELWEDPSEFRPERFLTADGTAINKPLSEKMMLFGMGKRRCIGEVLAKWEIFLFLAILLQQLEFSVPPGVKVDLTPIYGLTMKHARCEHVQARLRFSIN

SMILES | Potency [1] | Potency [2] | Potency [3] | Potency [4] | Potency [5] | Potency [6] | Potency [7]
COCC1C2CC[C@H]3C(OCc4ccc(OC)cc4)OC[C@]4(C)[C@H]3C2=C(CN4C(=O)OC(C)(C)C)[C@H](C)C1COC (stereo partly drawn) | 15.8 µM (active) | inactive | inactive | 1.58 µM (active) | inactive |  | 
COC(=O)[C@@]1(Cc2ccc(F)cc2)[C@H]2c3cc(C(=O)N4CCCC4)n(Cc4ccc(Cl)c(C(F)(F)F)c4)c3C[C@H]2CN1C(=O)c1ccccc1 | inactive | inactive | inactive | 2.51 µM (active) | inactive |  | 
C[C@@H](C(=O)Nc1ccc2ccccc2c1)[C@@H]1C[C@@]1(C)[C@@H](NC(=O)OCc1ccccc1)c1ccccc1 | 15.8 µM (active) | inactive | inactive | 7.94 µM (active) | inactive |  | 
CNC(=O)[C@H](C)[C@H]1C[C@]1(C)[C@H](NC(=O)OCc1ccccc1)c1ccccc1 | 20 µM (active) | inactive | inactive | 2 µM (active) | inactive |  | 
C[C@@H](C(=O)NCc1ccc(S(C)(=O)=O)cc1)[C@H]1C[C@]1(C)[C@H](NC(=O)OCc1ccccc1)c1ccccc1 | 12.6 µM (active) | inactive | inactive | 3.16 µM (active) | inactive | 0.398 µM (active) | 
COC(=O)[C@H]1C[C@@H]1[C@H](NC(=O)c1ccccc1)c1ccccc1 | 15.8 µM (active) | inactive | inactive | inactive |  |  | 7.94 µM (active)
C=C1C(=O)C=C2CN(C(=O)c3ccccc3)[C@@](Cc3ccc(OC)cc3)(C(=O)OC)[C@@H]12 | 15.8 µM (active) | inactive | 1.58 µM (active) | 1.58 µM (active) | inactive |  | 
COC(=O)[C@@]1(Cc2ccccc2)[C@H]2c3cc(C(=O)N4CCCC4)n(Cc4ccc(S(C)(=O)=O)cc4)c3C[C@H]2CN1C(=O)c1ccccc1 | inactive | inactive | inactive | 3.16 µM (active) | inactive |  | 
COC(=O)Cn1c(C(=O)N2CCCC2)cc2c1C[C@H]1CN(C(=O)c3ccccc3)[C@@](Cc3ccc(F)cc3)(C(=O)OC)[C@@H]21 | 15.8 µM (active) | inactive | inactive | 3.16 µM (active) | inactive |  | 
C#CCCCC(=O)Nc1ccccc1 | 20 µM (active) | inactive | inactive |  | inactive |  | 
COC(=O)[C@@]1(Cc2ccc(F)cc2)[C@H]2c3cc(C(=O)N(C)C)n(Cc4c(CO)[nH]cc(C)c4=O)c3C[C@H]2CN1C(=O)c1ccccc1 | 25.1 µM (active) | inactive | inactive | 1.58 µM (active) | inactive |  | 
C[C@H](CO)NC(=O)[C@@H]1C[C@H]1[C@@H](NP(=O)(c1ccccc1)c1ccccc1)c1ccccc1 | inactive | inactive | inactive |  | inactive |  | 
C[C@@H](C(=O)Nc1ccc2ccccc2c1)[C@@H]1C[C@@]1(C)[C@@H](N)c1ccccc1 | 15.8 µM (active) | inactive | inactive | 7.94 µM (active) | inactive |  | 
COC(=O)C1(Cc2ccccc2)C=C2C(=C(C(C)C)C(=O)C2C)CN1 (stereo not drawn) | 15.8 µM (active) | inactive | inactive | 7.94 µM (active) | inactive |  | 
CNC(=O)[C@H](C)[C@@H]1C[C@@]1(C)[C@@H](NC(=O)OCc1ccccc1)c1ccccc1 | 20 µM (active) | inactive | inactive | 2.51 µM (active) | inactive | 3.16 µM (active) | 0.631 µM (active)
CC1(C)C(=O)C(c2ccccc2)=C2CN3C(=O)N(CCc4ccccc4)C(=O)C3(Cc3ccccc3)C=C21 (stereo not drawn) | 6.31 µM (active) | inactive | inactive | 2 µM (active) | inactive |  | 
CCCC[C@H]1C[C@@H]1[C@@H]1N(P(=O)(c2ccccc2)c2ccccc2)C[C@@](O)(c2ccccc2)CC12CC2 | inactive | inactive | inactive | 2 µM (active) | inactive |  | 
COC(=O)[C@H]1C[C@@H]1[C@H](NC(=O)c1cccnc1)c1ccccc1 | 12.6 µM (active) | inactive | inactive | 5.01 µM (active) | inactive |  | 
O=C(N[C@@H](c1ccccc1)[C@@H]1C[C@H]1C(=O)NCc1ccccn1)OCc1ccccc1 | 10 µM (active) | inactive | inactive | 6.31 µM (active) | inactive |  | 7.94 µM (active)
COC(=O)[C@@]1(Cc2ccccc2)[C@H]2c3cc(C(=O)N4CCCC4)n(Cc4nc5ccccc5[nH]4)c3C[C@H]2CN1C(=O)c1ccccc1 | 12.6 µM (active) | inactive | inactive | 1.26 µM (active) | inactive | 7.94 µM (active) | 
COC(=O)[C@@]1(Cc2ccc(F)cc2)[C@H]2c3cc(C(=O)N4CCCC4)n(Cc4c(CO)[nH]cc(C)c4=O)c3C[C@H]2CN1C(=O)c1ccccc1 | 20 µM (active) | inactive | inactive | 2 µM (active) | inactive |  | 
